In PMC7862700, “An all-to-all approach to the identification of sequence-specific readers for epigenetic DNA modifications on cytosine”:

How the values were obtained:
Test in all cases: DAPPL (digital affinity profiling via proximity ligation, sequencing); 10 mM Tris-HCl pH 7.5, 50 mM NaCl, 1 mM DTT, 4% glycerol, room temperature, 30 min; GST-TFs on glutathione beads, 16-mer random dsDNA library, 0.1% formaldehyde crosslink after washing; high values mean tight binding
Settings in all cases: protein: recombinant; tags: N-terminal GST; dsDNA, one strand shown
ELK1 = molecular target: T1, ELK1 (Homo sapiens, UniProt P19419 1-428)
T1 sequence: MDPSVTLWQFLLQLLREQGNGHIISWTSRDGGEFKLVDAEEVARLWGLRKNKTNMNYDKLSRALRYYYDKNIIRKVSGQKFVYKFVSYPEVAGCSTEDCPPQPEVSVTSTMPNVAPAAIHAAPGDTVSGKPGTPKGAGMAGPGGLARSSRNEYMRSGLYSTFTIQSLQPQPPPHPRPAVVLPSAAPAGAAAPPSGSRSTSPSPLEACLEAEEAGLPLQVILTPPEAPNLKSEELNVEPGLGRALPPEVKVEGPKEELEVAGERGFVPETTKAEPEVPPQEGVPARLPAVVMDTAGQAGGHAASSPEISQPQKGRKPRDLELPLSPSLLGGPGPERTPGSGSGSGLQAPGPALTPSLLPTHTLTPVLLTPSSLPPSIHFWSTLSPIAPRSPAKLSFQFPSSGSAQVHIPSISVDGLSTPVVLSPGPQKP
Procedure, shortened: (§1)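 Yeast served to express human transcription factors as GST fusions, which were then captured on glutathione beads and labelled with DNA barcodes. Pooled with a tag-only sample, they were incubated with 200 nmole of a 16-mer random double-stranded DNA library for 30 min at room temperature in Tris/NaCl/DTT/glycerol buffer, washed, crosslinked with 0.1% formaldehyde, ligated by proximity, amplified by PCR and sequenced. Dividing each hexamer's read frequency for a factor by its frequency for the tag-only sample gives the binding signal.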

GABPA = molecular target: T2, GABPA (Homo sapiens, UniProt Q06546 1-454)
T2 sequence: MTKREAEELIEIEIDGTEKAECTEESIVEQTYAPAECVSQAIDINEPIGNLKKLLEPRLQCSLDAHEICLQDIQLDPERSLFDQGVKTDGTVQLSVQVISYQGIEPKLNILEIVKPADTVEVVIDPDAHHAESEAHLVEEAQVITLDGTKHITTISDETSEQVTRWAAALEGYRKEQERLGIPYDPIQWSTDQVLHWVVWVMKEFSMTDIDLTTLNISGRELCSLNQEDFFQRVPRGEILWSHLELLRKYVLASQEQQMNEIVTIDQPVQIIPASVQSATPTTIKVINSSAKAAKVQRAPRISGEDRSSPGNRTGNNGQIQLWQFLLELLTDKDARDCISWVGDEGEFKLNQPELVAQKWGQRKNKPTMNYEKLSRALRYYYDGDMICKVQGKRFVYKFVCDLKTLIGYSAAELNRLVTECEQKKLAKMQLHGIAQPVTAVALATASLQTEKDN
Procedure, shortened: as §1

ERG = molecular target: T3, ERG (Homo sapiens, UniProt P11308 1-479)
T3 sequence: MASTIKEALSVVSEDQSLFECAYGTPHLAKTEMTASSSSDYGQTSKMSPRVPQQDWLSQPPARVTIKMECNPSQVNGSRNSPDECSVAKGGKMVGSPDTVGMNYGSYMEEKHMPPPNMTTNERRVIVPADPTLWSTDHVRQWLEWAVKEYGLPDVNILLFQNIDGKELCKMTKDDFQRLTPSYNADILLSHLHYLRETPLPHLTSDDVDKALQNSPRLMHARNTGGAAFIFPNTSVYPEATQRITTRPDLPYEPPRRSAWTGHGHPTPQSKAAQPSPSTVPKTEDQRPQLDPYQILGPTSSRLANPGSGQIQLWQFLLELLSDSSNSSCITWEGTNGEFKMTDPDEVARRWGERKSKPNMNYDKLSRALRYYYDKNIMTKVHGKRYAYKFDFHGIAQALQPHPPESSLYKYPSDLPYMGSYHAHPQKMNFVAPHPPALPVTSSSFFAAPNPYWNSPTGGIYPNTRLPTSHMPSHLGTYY
Procedure, shortened: as §1

ELF1 = ELF1 (Homo sapiens, UniProt P32519 1-619)
Procedure, shortened: as §1

SPI1 = SPI1 (Homo sapiens, UniProt P17947 1-270)
Procedure, shortened: as §1

SPIB = SPIB (Homo sapiens, UniProt Q01892 1-262)
Procedure, shortened: as §1

ELF4 = ELF4 (Homo sapiens, UniProt Q99607 1-663)
Procedure, shortened: as §1

ELK4 = molecular target: T4, ELK4 (Homo sapiens, UniProt P28324-2 1-405)
T4 sequence: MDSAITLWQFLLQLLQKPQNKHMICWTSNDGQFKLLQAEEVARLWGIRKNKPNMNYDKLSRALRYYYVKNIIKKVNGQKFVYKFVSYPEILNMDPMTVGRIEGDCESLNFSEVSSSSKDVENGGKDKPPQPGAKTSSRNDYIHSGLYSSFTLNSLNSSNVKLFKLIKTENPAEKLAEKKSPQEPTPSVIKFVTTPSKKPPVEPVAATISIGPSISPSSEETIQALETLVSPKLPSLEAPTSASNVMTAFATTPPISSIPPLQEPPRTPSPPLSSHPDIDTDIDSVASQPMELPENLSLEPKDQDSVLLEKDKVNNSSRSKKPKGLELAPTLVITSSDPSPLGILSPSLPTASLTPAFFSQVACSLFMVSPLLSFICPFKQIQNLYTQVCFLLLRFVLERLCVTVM
Procedure, shortened: as §1

ETV2 = molecular target: T5, ETV2 (Homo sapiens, UniProt O00321 1-342)
T5 sequence: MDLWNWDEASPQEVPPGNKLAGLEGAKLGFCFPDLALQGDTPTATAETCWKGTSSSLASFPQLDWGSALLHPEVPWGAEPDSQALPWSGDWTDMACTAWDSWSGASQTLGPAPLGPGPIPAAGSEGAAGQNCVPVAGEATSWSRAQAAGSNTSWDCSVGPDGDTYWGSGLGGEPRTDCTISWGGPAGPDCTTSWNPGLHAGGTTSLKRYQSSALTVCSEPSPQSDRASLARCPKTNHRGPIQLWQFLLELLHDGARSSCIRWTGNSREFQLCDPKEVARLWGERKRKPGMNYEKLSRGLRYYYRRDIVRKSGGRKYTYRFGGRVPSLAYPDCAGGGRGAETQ
Procedure, shortened: as §1

ETV1 = ETV1 (Homo sapiens, UniProt P50549 1-477)
Procedure, shortened: as §1

ERF = molecular target: T6, ERF (Homo sapiens, UniProt P50548 1-548)
T6 sequence: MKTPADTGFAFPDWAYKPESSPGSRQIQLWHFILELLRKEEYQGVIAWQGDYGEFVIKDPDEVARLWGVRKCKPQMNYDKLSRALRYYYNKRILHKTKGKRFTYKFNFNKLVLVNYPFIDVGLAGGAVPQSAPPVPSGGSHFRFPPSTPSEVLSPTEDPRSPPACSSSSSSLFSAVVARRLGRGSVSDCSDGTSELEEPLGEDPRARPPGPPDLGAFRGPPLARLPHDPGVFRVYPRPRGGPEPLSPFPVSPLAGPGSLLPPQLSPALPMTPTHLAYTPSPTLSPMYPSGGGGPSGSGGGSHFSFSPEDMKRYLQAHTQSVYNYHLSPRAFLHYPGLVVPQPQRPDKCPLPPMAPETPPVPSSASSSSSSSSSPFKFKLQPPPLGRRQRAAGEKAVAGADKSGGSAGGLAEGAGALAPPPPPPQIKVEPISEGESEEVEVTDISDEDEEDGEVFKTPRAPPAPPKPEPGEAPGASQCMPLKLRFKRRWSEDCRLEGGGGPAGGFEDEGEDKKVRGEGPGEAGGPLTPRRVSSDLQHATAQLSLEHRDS
Procedure, shortened: as §1

ETV3L = molecular target: T7, ETV3L (Homo sapiens, UniProt Q6ZN32 1-361)
T7 sequence: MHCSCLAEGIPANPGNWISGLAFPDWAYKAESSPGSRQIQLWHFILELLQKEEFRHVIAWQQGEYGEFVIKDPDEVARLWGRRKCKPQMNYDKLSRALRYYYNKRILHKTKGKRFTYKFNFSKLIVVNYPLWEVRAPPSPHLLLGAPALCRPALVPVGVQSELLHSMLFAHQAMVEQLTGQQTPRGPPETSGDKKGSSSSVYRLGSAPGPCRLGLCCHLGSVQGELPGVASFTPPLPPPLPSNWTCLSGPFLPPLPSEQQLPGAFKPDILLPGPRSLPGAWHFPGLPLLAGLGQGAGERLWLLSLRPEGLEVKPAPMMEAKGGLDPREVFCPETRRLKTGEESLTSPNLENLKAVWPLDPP
Procedure, shortened: as §1

ETV3 = molecular target: T8, ETV3 (Homo sapiens, UniProt P41162-2 1-143)
T8 sequence: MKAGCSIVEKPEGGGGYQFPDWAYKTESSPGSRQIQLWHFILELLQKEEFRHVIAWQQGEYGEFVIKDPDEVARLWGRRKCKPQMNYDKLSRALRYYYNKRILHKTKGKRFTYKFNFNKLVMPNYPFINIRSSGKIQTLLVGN
Procedure, shortened: as §1

ETV6 = ETV6 (Homo sapiens, UniProt P41212 1-452)
Procedure, shortened: as §1

EHF = molecular target: T9, EHF (Homo sapiens, UniProt Q9NZC4 1-300)
T9 sequence: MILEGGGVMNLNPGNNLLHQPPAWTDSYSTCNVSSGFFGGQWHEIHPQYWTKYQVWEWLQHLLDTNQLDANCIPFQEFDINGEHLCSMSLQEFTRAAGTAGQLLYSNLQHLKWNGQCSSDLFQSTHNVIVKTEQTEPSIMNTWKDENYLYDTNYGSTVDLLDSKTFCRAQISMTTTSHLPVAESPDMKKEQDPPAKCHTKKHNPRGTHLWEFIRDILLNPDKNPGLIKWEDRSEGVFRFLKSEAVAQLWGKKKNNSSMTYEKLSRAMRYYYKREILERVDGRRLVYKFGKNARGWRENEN
Procedure, shortened: as §1

SPIC = molecular target: T10, SPIC (Homo sapiens, UniProt Q8N5J4 1-248)
T10 sequence: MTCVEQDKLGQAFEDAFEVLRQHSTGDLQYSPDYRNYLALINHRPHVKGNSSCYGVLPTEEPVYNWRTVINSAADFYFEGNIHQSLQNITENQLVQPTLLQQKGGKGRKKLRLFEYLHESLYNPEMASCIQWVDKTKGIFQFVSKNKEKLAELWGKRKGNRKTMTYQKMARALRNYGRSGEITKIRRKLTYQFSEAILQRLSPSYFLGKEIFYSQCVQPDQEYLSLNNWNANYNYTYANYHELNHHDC
Procedure, shortened: as §1

ELF3 = molecular target: T11, ELF3 (Homo sapiens, UniProt P78545 1-371)
T11 sequence: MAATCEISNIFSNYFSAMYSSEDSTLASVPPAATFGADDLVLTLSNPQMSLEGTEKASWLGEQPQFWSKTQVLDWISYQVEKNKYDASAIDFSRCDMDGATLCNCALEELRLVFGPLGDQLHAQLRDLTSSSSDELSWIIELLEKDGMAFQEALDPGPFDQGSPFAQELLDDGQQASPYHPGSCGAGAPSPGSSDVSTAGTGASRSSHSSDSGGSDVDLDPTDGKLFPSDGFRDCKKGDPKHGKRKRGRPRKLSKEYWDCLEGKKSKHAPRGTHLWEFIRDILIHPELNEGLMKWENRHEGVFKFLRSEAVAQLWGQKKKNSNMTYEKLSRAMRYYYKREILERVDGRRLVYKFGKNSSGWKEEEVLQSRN
Procedure, shortened: as §1

Chain of ELF4 (Q99607 whole entry): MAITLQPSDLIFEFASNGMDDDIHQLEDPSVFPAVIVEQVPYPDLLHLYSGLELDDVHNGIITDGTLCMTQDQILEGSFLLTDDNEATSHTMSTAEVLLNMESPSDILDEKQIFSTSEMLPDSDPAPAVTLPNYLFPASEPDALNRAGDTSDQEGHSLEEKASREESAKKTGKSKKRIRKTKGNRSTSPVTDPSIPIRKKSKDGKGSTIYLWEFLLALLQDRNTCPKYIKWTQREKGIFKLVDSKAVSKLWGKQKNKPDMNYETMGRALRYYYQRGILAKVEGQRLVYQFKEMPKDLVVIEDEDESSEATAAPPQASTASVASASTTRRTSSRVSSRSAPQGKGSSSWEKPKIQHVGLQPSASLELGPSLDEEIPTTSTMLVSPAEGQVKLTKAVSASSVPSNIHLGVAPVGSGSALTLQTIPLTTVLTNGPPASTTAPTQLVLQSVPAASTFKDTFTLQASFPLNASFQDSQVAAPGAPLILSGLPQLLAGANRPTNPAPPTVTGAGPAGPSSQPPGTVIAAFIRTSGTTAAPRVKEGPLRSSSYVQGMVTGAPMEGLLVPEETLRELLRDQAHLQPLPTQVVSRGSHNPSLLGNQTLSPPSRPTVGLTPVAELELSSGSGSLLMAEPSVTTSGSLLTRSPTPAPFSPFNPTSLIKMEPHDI
Chain of ETV6 (P41212 whole entry): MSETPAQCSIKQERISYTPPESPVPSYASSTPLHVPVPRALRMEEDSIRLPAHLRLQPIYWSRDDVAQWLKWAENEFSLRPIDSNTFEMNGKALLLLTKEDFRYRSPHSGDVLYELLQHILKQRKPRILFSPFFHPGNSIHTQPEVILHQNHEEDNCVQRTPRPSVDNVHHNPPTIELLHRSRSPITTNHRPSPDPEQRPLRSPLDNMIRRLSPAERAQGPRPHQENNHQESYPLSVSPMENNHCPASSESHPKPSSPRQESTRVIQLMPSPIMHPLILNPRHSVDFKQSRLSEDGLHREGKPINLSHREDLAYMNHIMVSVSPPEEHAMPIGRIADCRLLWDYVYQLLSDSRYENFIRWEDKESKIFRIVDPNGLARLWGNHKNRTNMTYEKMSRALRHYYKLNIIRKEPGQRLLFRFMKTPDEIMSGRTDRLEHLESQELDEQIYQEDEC
Chain of SPIB (Q01892 whole entry): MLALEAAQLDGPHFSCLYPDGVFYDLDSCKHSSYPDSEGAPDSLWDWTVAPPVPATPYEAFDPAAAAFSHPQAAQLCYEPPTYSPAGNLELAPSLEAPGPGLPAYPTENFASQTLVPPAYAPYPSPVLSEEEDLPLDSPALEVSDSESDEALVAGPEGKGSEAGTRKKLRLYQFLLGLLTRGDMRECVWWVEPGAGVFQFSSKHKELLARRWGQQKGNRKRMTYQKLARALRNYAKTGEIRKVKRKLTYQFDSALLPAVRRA
Chain of ELF1 (P32519 whole entry): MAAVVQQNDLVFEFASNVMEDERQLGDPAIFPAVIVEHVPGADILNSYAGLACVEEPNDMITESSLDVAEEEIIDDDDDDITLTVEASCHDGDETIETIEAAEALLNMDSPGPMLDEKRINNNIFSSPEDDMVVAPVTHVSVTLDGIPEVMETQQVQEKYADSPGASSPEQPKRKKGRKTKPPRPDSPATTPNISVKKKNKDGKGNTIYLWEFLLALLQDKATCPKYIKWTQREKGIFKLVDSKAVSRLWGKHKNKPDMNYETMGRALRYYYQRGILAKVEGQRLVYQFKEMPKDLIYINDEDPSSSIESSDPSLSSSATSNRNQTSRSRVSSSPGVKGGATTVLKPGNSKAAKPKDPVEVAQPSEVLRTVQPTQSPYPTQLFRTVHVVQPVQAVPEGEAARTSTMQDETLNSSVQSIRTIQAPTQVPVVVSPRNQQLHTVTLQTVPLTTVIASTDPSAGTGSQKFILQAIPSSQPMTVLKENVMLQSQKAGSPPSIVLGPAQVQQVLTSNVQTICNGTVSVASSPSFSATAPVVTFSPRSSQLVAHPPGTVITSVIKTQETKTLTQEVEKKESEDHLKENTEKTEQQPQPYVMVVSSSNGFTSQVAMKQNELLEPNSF
Chain of ETV1 (P50549 whole entry): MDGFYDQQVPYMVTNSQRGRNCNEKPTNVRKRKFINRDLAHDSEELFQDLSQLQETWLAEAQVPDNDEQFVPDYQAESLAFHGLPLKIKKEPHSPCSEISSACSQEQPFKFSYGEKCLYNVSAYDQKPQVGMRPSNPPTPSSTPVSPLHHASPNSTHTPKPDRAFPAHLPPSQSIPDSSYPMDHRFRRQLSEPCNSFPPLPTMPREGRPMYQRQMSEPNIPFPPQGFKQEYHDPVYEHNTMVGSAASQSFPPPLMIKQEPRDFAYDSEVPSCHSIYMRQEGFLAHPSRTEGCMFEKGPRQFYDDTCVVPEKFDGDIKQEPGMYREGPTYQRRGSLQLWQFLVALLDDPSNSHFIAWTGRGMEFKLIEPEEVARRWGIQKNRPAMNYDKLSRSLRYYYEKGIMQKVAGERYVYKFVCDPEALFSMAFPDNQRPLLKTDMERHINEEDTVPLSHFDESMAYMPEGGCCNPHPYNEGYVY

Sequence	binding signal (ELK1)	binding signal (GABPA)	binding signal (ERG)	binding signal (ELF1)	binding signal (SPI1)	binding signal (SPIB)	binding signal (ELF4)	binding signal (ELK4)	binding signal (ETV2)	binding signal (ETV1)	binding signal (ERF)	binding signal (ETV3L)	binding signal (ETV3)	binding signal (ETV6)	binding signal (EHF)	binding signal (SPIC)	binding signal (ELF3)
GCAATC	1.05 fold enrichment (6-mer frequency, TF over GST control)	1.04 fold enrichment (6-mer frequency, TF over GST control)	1.03 fold enrichment (6-mer frequency, TF over GST control)	1.09 fold enrichment (6-mer frequency, TF over GST control)	1.02 fold enrichment (6-mer frequency, TF over GST control)	1.05 fold enrichment (6-mer frequency, TF over GST control)	1.02 fold enrichment (6-mer frequency, TF over GST control)	1.07 fold enrichment (6-mer frequency, TF over GST control)	1.05 fold enrichment (6-mer frequency, TF over GST control)	1.06 fold enrichment (6-mer frequency, TF over GST control)	1.03 fold enrichment (6-mer frequency, TF over GST control)	1.01 fold enrichment (6-mer frequency, TF over GST control)	1.06 fold enrichment (6-mer frequency, TF over GST control)	1.11 fold enrichment (6-mer frequency, TF over GST control)	–	–	–
TGGGTG	1.09 fold enrichment (6-mer frequency, TF over GST control)	–	1.01 fold enrichment (6-mer frequency, TF over GST control)	–	1 fold enrichment (6-mer frequency, TF over GST control)	–	1.01 fold enrichment (6-mer frequency, TF over GST control)	1.07 fold enrichment (6-mer frequency, TF over GST control)	–	–	1.06 fold enrichment (6-mer frequency, TF over GST control)	1.08 fold enrichment (6-mer frequency, TF over GST control)	1 fold enrichment (6-mer frequency, TF over GST control)	1.21 fold enrichment (6-mer frequency, TF over GST control)	1.01 fold enrichment (6-mer frequency, TF over GST control)	1.03 fold enrichment (6-mer frequency, TF over GST control)	1.03 fold enrichment (6-mer frequency, TF over GST control)
